Screening results as filed in PubChem BioAssay.
Shown are actives, neighbours in structure and some others; about 10% of the full set was active somewhere.
HP1b binding inh – HTS for Inhibitors of HP1-beta Chromodomain Interactions with Methylated Histone Tails; AlphaScreen HP1-beta / biotin-H3K9me3 peptide binding; hit rate 0.56% among 390,000; Potency, µM (doses to about 114 µM), for inactives: at the highest dose activity change, negative = inhibition, actives largely listed as inhibitors; Chromobox protein homolog 1 (Homo sapiens), P83916; also: potency is read from the fitted curve at half-maximal effect; nearly all actives have a fitted effect of over 70% in size
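HP1-beta protein (50 nM final) preincubated 30 min at room temperature with biotinylated H3(1-18)K9me3 peptide (50 nM) in PBS pH 7.4, 0.01% Tween-20, then compound added for 30 min. AlphaScreen streptavidin donor/nickel chelate acceptor beads (10 ug/mL final), 30 min dark, luminescence read.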
Six1-Eya2 inh – qHTS Assay for Inhibitors of the Six1/Eya2 Interaction; Homeobox protein SIX1 (Homo sapiens) + Protein phosphatase EYA2 (Homo sapiens), …; AlphaScreen GST-Six1/His-Eya2 binding, biochemical; active compounds read low; activity change, % (no concentration beside the values); hit rate 0.56% among 360,000; in the data active = activity change below about -65%; inconclusive = mostly about -30% to -63%; also: % is scaled to controls: 0 for no effect and ±100 for the full control effect
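Homogeneous AlphaScreen proximity assay pairing GST-Six1 with His-tagged Eya2 (added as 5X mix: 250 nM and 500 nM) in 50 mM Tris pH 8.0, 300 mM NaCl, 1 mM TCEP. Glutathione donor and nickel acceptor beads; 1 h, 37 °C, dark.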
BAZ2B block – qHTS Assay for Inhibitors of BAZ2B | AID 504333, 2011 | Potency, µM (titrated, usually from 114 µM), without a hit: at the highest dose activity change, negative = inhibition, hits mostly inhibitors | hit rate 4.4% among 360,000 | AlphaScreen BAZ2B-H3K14Ac peptide displacement; also: potency is read from the fitted curve at half-maximal effect; % is scaled to controls: 0 for no effect and ±100 for the full control effect; nearly all actives have a fitted effect of over 60% in size
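Complex of BAZ2B and biotin-H3K14Ac (50 nM apiece) forms over 30 min at RT, then faces library compounds up to 110 uM for another 30 min; AlphaScreen beads added, 20 min dark incubation, luminescence read.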
G9a inh – qHTS Assay for Inhibitors of Histone Lysine Methyltransferase G9a | Histone-lysine N-methyltransferase EHMT2 (Homo sapiens), Q96KQ7 | G9a H3K9 monomethylation, AlphaScreen, 2 h | Potency, µM (doses to about 102 µM), for the others: at the top dose activity, negative = inhibition, actives largely listed as inhibitors | hit rate 8.8% among 350,000 | AID 504332, 2011; also: potency is read from the fitted curve at half-maximal effect; % is scaled to controls: 0 for no effect and ±100 for the full control effect; nearly all actives have a fitted effect of over 75% in size
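Signal arises when biotinylated H3K9 peptide, once monomethylated, bridges streptavidin donor and antibody-captured acceptor beads. Enzyme at 20 nM was preincubated 15 min with test compounds; peptide 500 nM and SAM 20 uM then reacted for 2 h.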
JMJD2A Tudor – qHTS Assay for Inhibitors of JMJD2A-Tudor Domain. Lysine-specific demethylase 4A (Homo sapiens), O75164. hit rate 4.4% among 390,000. AID 504339, 2011. Potency, µM (titrated, usually from 114 µM), for inactives: at the highest dose activity change, negative = inhibition, usual class: inhibitors. AlphaScreen JMJD2A-Tudor / H3K4me3 peptide binding; also: potency is read from the fitted curve at half-maximal effect; % is scaled to controls: 0 for no effect and ±100 for the full control effect; nearly all actives have a fitted effect of over 50% in size
CtBP-E1A blk – qHTS Assay for Inhibitors of the CtBP/E1A Interaction; CtBP / adenovirus E1A interaction (AlphaScreen); AlphaScreen GST-E1A/His-CtBP binding, 1536-well; active compounds read low; activity change, % (no concentration beside the values); hit rate 0.49% among 340,000; AID 651724, 2012; in the data active = activity change below about -65%; inconclusive = mostly about -30% to -63%; also: % is scaled to controls: 0 for no effect and ±100 for the full control effect
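AlphaScreen with 125 nM GST-E1A and 125 nM His-CtBP (5X stocks) in Tris pH 8.0, 300 mM NaCl, BSA, Tween 20, TCEP. Compounds preincubated 2 h at 37 deg C, then glutathione donor/nickel acceptor beads added for 1 h at 37 deg C in dark.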
Active calls of the source: *; ? = inconclusive; . = no result given; ! = a repeat was not active; [ ] = dose if it differs, or a comment. Unless noted, calls follow the shape of the dose curve; as a rule, active = well fitted inhibition curve with a large enough effect; inconclusive = small, poorly fitted or top-dose-only effect; inactive = no such curve, though single readings can be large or run the other way.

SMILES	HP1b binding inh	Six1-Eya2 inh	BAZ2B block	G9a inh	JMJD2A Tudor	CtBP-E1A blk
Cc1ccc(-c2cc3c(nn2)-c2ccccc2C3=O)cc1	-2%	-14	?	.	-17%[11.4 µM]	-19
O=C(CSc1nc2ccccc2[nH]1)Nc1ccc(F)c(F)c1	11%	3	9%	1%[59 µM]	-17%	6
O=C(COC(=O)c1c[nH]c(=O)[nH]c1=O)Nc1ccccc1	43%	-1	-28%	-1%	10%	18
NC(CS(=O)O)C(=O)O (configuration not stated)	23%	1	.	.	35µM*	5
CCc1c(C(=O)NNC(=S)Nc2ccc(S(=O)(=O)Nc3ncccn3)cc2)csc1C	28%	9	1%	20µM*	-13%	-16
Cc1ccc2[nH]c3c(c2c1)CN(C(=O)CN1CCN(C(=O)c2ccco2)CC1)CC3	.	.	-19%	?	.	.
CN1CCN(S(=O)(=O)c2ccc(N3CCN(c4ccc(O)cc4)CC3)c([N+](=O)[O-])c2)CC1	71µM*	-25	?	7.9µM*	32µM*	-18
Cc1ccc2c(c1)N(CCCC(=O)Nc1cccc(C(F)(F)F)c1)C(=O)CO2	-16%[57 µM]	-7	-4%	14%[59 µM]	16µM*!	3
COc1cc(/C=N\Nc2nc3ccccc3o2)cc(OC)c1OC	32%	-6	4%	7%[59 µM]	-11%	8
COc1cccc(-c2nnc(SCc3ccc(C#N)cc3)n2Cc2ccco2)c1	10%	-15	-29%	35µM*	?	-14
Cn1c(/N=C/c2c(O)ccc3ccccc23)nc2ccccc21	?	-2	56µM*	1.8µM*	40µM*	-19
CCOC(=O)CC1=NN(c2ccccc2)C(=O)/C1=C\c1ccc(OC)cc1OC	16µM*	5	11µM*	10µM*	14µM*	-3
C/C(=N/NC(=O)c1ccc(Br)s1)c1ccncc1	32%	-7	-20%	71µM*	-12%	-10
O=C1c2oc3ccccc3c(=O)c2C(c2cccs2)N1CCCN1CCOCC1 (configuration not stated)	31%	-1	?	40µM*	-22%	-2
CC(C)c1ccccc1OCC(=O)Nc1ccc2[nH]ncc2c1	29%	-6	0%	71µM*	-31%	-3
Cc1cc(C)n2[nH]c(=O)c(N=Nc3cccc(C(F)(F)F)c3)c2n1	-1%	8	8%	3%[12.7 µM]	?	-2
Cc1ccc(S(=O)(=O)N2CCC(C(=O)C3C(=O)CC(C)(C)CC3=O)CC2)cc1	-11%	6	-12%	-3%	-4%	-4
Cc1cc(C)n(-c2nnc3c4ccccc4n(C)c3n2)n1	41%	-14	11µM*	1%	79µM*	-22
CCOc1ccccc1C1c2[nH]c3ccccc3c2C[C@H]2C(=O)N(C3CCN(Cc4ccccc4)CC3)CC(=O)N12 (some centres not stated)	-12%	?	?	?	?	-12
CC(C)[C@H](NC(=O)OC(C)(C)C)c1nnc(S(=O)(=O)Cc2c(F)cccc2Cl)o1	48%	4	1%	?	5%	5
N=C1S/C(=C\c2ccc(-c3ccccc3C(=O)O)o2)C(=O)N1c1ccc2c(c1)OCO2	28µM*	-29	20µM*	3.5µM*	22µM*	-9
CCOc1ccc(NC(=O)CN(Cc2ccccc2)S(=O)(=O)c2ccc3nc(C)sc3c2)cc1	11%	.	7%	49%[59 µM]	-18%	.
